{"source": "ChEMBL document CHEMBL3988442", "about": "“University of Dundee, Small-Polar-MMV Screening Library” (2021)", "note": "Screen size: about 48,000 compounds; about 13,000 (27%) showed an effect of 50% or more. This is one part of the list.", "data": [{"system": "Wolbachia pipientis", "assay": "Anti-Wolbachia Cell-Based Screen", "type": "functional", "set-up": "scale not given: in the data most compounds retested in dose-response had high values", "conditions": "5 µM", "units": {"Percent Effect": "%"}, "values": [{"smiles": "COC(=O)CN(C(=O)c1ccco1)c1cccc(F)c1", "Percent Effect": 6.947}, {"smiles": "Cc1ccc(F)cc1NC(=O)CNc1cccc2c1CCCC2", "Percent Effect": -15.05}, {"smiles": "CCSc1ccc(NC(=O)NC(C)c2c(C)nn(C)c2C)cn1", "note": "(configuration not stated)", "Percent Effect": -34.73}, {"smiles": "O=C(c1ccc(-c2nc[nH]n2)cc1)N1CC[C@H](CO)[C@@H](O)C1", "Percent Effect": 11.14}, {"smiles": "N#CCCN(CC1CC1)S(=O)(=O)c1cccc(Cl)c1", "Percent Effect": -14.4}, {"smiles": "O=C(CC1CN(Cc2ccccc2)CCO1)NC1CCCC1", "note": "(configuration not stated)", "Percent Effect": 4.16}, {"smiles": "CC(C)c1nccn1C1CCCN(C(=O)c2ccc3nncn3c2)C1", "note": "(configuration not stated)", "Percent Effect": 89.79}, {"smiles": "Cc1ccccc1N1CCN(C(=O)c2cnc(N(C)C)nc2C)C(C)C1", "note": "(configuration not stated)", "Percent Effect": 26.11}, {"smiles": "COc1cccc(N2CCN(C(=O)CO)CC2=O)c1", "Percent Effect": 5.099}, {"smiles": "COc1ccccc1CC(=O)N1CC[C@H](O)[C@]2(CCCO2)C1", "Percent Effect": 123.7}, {"smiles": "O=C(O)C(c1ccc(Cl)c(F)c1)N1CCN(Cc2ccccn2)CC1", "note": "(configuration not stated)", "Percent Effect": 0.4357}, {"smiles": "COCC(=O)N1CCCCC1c1nc(N(C)C)ncc1-c1cc(C)no1", "note": "(configuration not stated)", "Percent Effect": 90.99}, {"smiles": "COCCN1CCC(CNC(=O)C2(c3cccc(Cl)c3)CC2)C1", "note": "(configuration not stated)", "Percent Effect": 119}, {"smiles": "CCc1nc(CC)n(CC(=O)N(CC)CC)n1", "Percent Effect": -1.582}, {"smiles": "CCc1nc(CN2CCCC(Cn3nc(C)nc3C)C2)no1", "note": "(configuration not stated)", "Percent Effect": 81.07}, {"smiles": "O=C(O)CC1CN(S(=O)(=O)c2cccc(F)c2)c2ccccc21", "note": "(configuration not stated)", "Percent Effect": -14.9}, {"smiles": "CC(=O)N1CCC2(CC1)C(=O)N(c1cccnc1)c1ccc(F)cc12", "Percent Effect": -4.26}, {"smiles": "CCN1CCN(C(=O)c2cnn(-c3ccccc3Cl)c2)CC1", "Percent Effect": 0.9462}, {"smiles": "COc1ccccc1N1CCN(C(=O)Cn2nccc2C)CC1(C)C", "Percent Effect": 4.467}, {"smiles": "O=C(c1ccsc1)N1CCC2(CC1)CCN(S(=O)(=O)C1CC1)CC2", "Percent Effect": 99.84}, {"smiles": "Cc1ccc(NC(=O)C2CSCN2C(=O)c2cc[nH]n2)c(C)c1", "note": "(configuration not stated)", "Percent Effect": 9.143}, {"smiles": "CC(C)(NC(=O)c1cnc(C(C)(C)C)s1)C(N)=O", "Percent Effect": -3.596}, {"smiles": "CC(C)c1nccn1CCC(=O)N1CCCCC1c1ccn[nH]1", "note": "(configuration not stated)", "Percent Effect": 89.39}, {"smiles": "CC(=O)N1CCC(N2CCOC[C@H]2c2nc(-c3ccncc3)c[nH]2)CC1", "Percent Effect": -16.93}, {"smiles": "Cn1cc(CCCNC(=O)NC2CCN(CC(F)(F)F)C2=O)cn1", "note": "(configuration not stated)", "Percent Effect": -5.145}, {"smiles": "O=C(CCc1ccccn1)N1CCc2cc(Cl)cc(Cl)c2C1", "Percent Effect": -9.614}, {"smiles": "O=C(CCn1cnnn1)N1CCCC(CO)(CCc2ccccc2)C1", "note": "(configuration not stated)", "Percent Effect": -14.03}]}]}
